# Results: the supplement of paper PMC10037445
# ± gives the standard deviation of the averaged measurements. In all, about 2,900 compounds were measured (“NF-kB SEAP reporter activity, fold change vs agonist alone”: median about 0.99, highest 2% from about 2.6 on). The sample holds the highest values, similar compounds and a random draw of the others, so the mix is not that of the screen.
# How the values were obtained:
# RAW-Dual [1] = assay: NF-kB SEAP reporter activity, fold change vs agonist alone; cytotoxicity flag (confluency mask): not cytotoxic; higher = enhanced NF-kB activity
# Outline: (§1)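 Supernatant from RAW-Dual macrophages was read after 20 hours for IRF by QuantiLuc luminescence and for NF-κB by QuantiBlue absorbance at 620 nm. The cells (50,000 cells/well in DMEM, 384-well plates, 37 °C, 5% CO2) had received 50 nL of library stock by pin tool and, 1 h later, a PRR agonist. Reporter activity is expressed relative to agonist-alone wells as fold change, and wells were flagged cytotoxic if IncuCyte confluency was under 70% of agonist controls in both mask sets.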
# RAW-Dual [2] = assay: NF-kB SEAP reporter activity, fold change vs agonist alone; higher = enhanced NF-kB activity; settings: cytotoxicity flag (confluency mask): not cytotoxic
# Outline: as §1
# [3] = agonist: ODN 1826 (TLR9) 0.5 ug/mL
# [4] = agonist: Pam2CSK4 (TLR2/6) 0.1 ug/mL
# [5] = agonist: Pam3CSK4 (TLR2/1) 0.1 ug/mL
# [6] = library stock concentration (final ~1000-fold dilution): 10 mM, agonist: Imiquimod (TLR7) […]
# [7] = library stock concentration (final ~1000-fold dilution): 10 mM, agonist: MPLA (TLR4) […]
compound,measurement,setting,value
CNCCN(C)Cc1c[nH]nc1-c1ccc(OC2CC(OCCC3CCOCC3)C2)cc1.Cl.Cl (stereo unspecified) (library stock concentration (final ~1000-fold dilution): 10 mM),NF-kB SEAP reporter activity,RAW-Dual [1]; agonist: LPS (TLR4) 0.1 ug/mL,0.836
same,NF-kB SEAP reporter activity,RAW-Dual [1]; [3],0.674
same,NF-kB SEAP reporter activity,RAW-Dual [1]; [4],0.874
same,NF-kB SEAP reporter activity,RAW-Dual [1]; [5],0.586
CNCCN(C)Cc1c[nH]nc1-c1ccc(OC2CC(OCCC3CCOCC3)C2)cc1.Cl.Cl (stereo unspecified),NF-kB SEAP reporter activity,RAW-Dual [2]; [6],0.935
same,NF-kB SEAP reporter activity,RAW-Dual [2]; [7],1.07
COc1ccc(CCc2nc3cc(-c4c(C)noc4C)ccc3n2CC(C)N2CCOCC2)cc1Cl (stereo unspecified) (library stock concentration (final ~1000-fold dilution): 10 mM),NF-kB SEAP reporter activity,RAW-Dual [1]; agonist: LPS (TLR4) 0.1 ug/mL,4.47
same,NF-kB SEAP reporter activity,RAW-Dual [1]; [3],2.49
same,NF-kB SEAP reporter activity,RAW-Dual [1]; [4],1.06
same,NF-kB SEAP reporter activity,RAW-Dual [1]; [5],2.27
CCCOc1ccc(CCc2nc3cc(-c4c(C)noc4C)ccc3n2CCN2CCOCC2)cc1.Cl (library stock concentration (final ~1000-fold dilution): 10 mM),NF-kB SEAP reporter activity,RAW-Dual [1]; agonist: LPS (TLR4) 0.1 ug/mL,2.48
same,NF-kB SEAP reporter activity,RAW-Dual [1]; [3],1.9
same,NF-kB SEAP reporter activity,RAW-Dual [1]; [4],0.609
same,NF-kB SEAP reporter activity,RAW-Dual [1]; [5],1.04
COc1ccc(CCc2nc3cc(-c4c(C)noc4C)ccc3n2CC(C)N2CCOCC2)cc1Cl (stereo unspecified),NF-kB SEAP reporter activity,RAW-Dual [2]; [6],1.51
same,NF-kB SEAP reporter activity,RAW-Dual [2]; [7],2.65
CCCOc1ccc(CCc2nc3cc(-c4c(C)noc4C)ccc3n2CCN2CCOCC2)cc1.Cl,NF-kB SEAP reporter activity,RAW-Dual [2]; [6],1.53
same,NF-kB SEAP reporter activity,RAW-Dual [2]; [7],1.98
Cc1nc2cc(F)c(F)cc2n1-c1cncc(Nc2ccc(C(F)(F)F)cc2)n1,NF-kB SEAP reporter activity,RAW-Dual [2]; [6],1.56
same,NF-kB SEAP reporter activity,RAW-Dual [2]; [7],1.33
Cc1nc2cc(F)c(F)cc2n1-c1cncc(Nc2ccc(C(F)(F)F)cc2)n1 (library stock concentration (final ~1000-fold dilution): 10 mM),NF-kB SEAP reporter activity,RAW-Dual [1]; agonist: LPS (TLR4) 0.1 ug/mL,1.36
same,NF-kB SEAP reporter activity,RAW-Dual [1]; [3],1.31
same,NF-kB SEAP reporter activity,RAW-Dual [1]; [4],0.571
same,NF-kB SEAP reporter activity,RAW-Dual [1]; [5],0.582
CC1=CC2(O)OC3(CC2=C(C)C)C(C)CCC13 (stereo unspecified),NF-kB SEAP reporter activity,RAW-Dual [2]; [6],0.957 ± 0.03
same,NF-kB SEAP reporter activity,RAW-Dual [2]; [7],1.03 ± 0.025
CC1=CC2(O)OC3(CC2=C(C)C)C(C)CCC13 (stereo unspecified) (library stock concentration (final ~1000-fold dilution): 10 mM),NF-kB SEAP reporter activity,RAW-Dual [1]; agonist: LPS (TLR4) 0.1 ug/mL,1.04 ± 0.043
same,NF-kB SEAP reporter activity,RAW-Dual [1]; [3],0.938 ± 0.07
same,NF-kB SEAP reporter activity,RAW-Dual [1]; [4],0.963 ± 0.062
same,NF-kB SEAP reporter activity,RAW-Dual [1]; [5],1.06 ± 0.049
CCc1cc2c(cc1N1CCC(N3CCOCC3)CC1)C(C)(C)c1[nH]c3cc(C#N)ccc3c1C2=O.Cl,NF-kB SEAP reporter activity,"RAW-Dual [2]; library stock concentration (final ~1000-fold dilution): 2 mM, agonist: MPLA (TLR4) […]",1.31
CCc1cc2c(cc1N1CCC(N3CCOCC3)CC1)C(C)(C)c1[nH]c3cc(C#N)ccc3c1C2=O.Cl (library stock concentration (final ~1000-fold dilution): 2 mM),NF-kB SEAP reporter activity,RAW-Dual [1]; agonist: LPS (TLR4) 0.1 ug/mL,1.71
same,NF-kB SEAP reporter activity,RAW-Dual [1]; [3],1.17
same,NF-kB SEAP reporter activity,RAW-Dual [1]; [4],1.15
same,NF-kB SEAP reporter activity,RAW-Dual [1]; [5],1.15
O=C(O)c1ccc(/C=C2/SC(=S)N(Cc3cccc(C(F)(F)F)c3)C2=O)cc1,NF-kB SEAP reporter activity,RAW-Dual [2]; [6],0.954
same,NF-kB SEAP reporter activity,RAW-Dual [2]; [7],0.727
O=C(O)c1ccc(/C=C2/SC(=S)N(Cc3cccc(C(F)(F)F)c3)C2=O)cc1 (library stock concentration (final ~1000-fold dilution): 10 mM),NF-kB SEAP reporter activity,RAW-Dual [1]; agonist: LPS (TLR4) 0.1 ug/mL,0.619
same,NF-kB SEAP reporter activity,RAW-Dual [1]; [3],0.737
same,NF-kB SEAP reporter activity,RAW-Dual [1]; [4],0.832
same,NF-kB SEAP reporter activity,RAW-Dual [1]; [5],0.5
